In article PMC5700166:
Substitutions are numbered along the chain they refer to.

Experiments:
Assay in all cases: protein-binding microarray (PBM); PBM: ~300 nM protein, 6 mM HEPES pH 7.8, 80 mM KCl, 0.5 mM EDTA, 0.5 mM EGTA, 6% glycerol, 35 ng/ul poly-dIdC, 1% milk, 1 h, room temperature; Ap Aiptasia and Nv Nematostella (sea anemones) / Co Capsaspora / Aq Amphimedon (sponge) / Dm Drosophila / Hu human; RHD is the Rel homology domain; high values mean tight binding
Details in all cases: dsDNA, one strand shown
GST-Ap-NF-kB RHD = biological target: T1, GST-Ap-NF-kB RHD (Exaiptasia pallida (Aiptasia), UniProt A0A913YAJ5 2-422)
T1 sequence: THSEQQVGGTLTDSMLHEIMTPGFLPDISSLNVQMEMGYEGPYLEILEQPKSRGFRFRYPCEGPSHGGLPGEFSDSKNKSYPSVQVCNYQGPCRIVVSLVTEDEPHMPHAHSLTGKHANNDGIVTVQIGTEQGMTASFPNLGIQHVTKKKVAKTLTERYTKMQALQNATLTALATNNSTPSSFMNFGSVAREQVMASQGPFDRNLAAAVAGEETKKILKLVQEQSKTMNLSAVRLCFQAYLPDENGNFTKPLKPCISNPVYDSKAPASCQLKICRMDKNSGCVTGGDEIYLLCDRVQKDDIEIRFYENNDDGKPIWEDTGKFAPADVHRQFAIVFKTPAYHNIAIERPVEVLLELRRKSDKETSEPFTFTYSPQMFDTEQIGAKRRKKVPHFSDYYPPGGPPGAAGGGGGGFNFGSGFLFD

[1] = biological target: T2, GST-Nv-NF-kB (Cys allele) (Nematostella vectensis, UniProt E5G601 2-411)
T2 sequence: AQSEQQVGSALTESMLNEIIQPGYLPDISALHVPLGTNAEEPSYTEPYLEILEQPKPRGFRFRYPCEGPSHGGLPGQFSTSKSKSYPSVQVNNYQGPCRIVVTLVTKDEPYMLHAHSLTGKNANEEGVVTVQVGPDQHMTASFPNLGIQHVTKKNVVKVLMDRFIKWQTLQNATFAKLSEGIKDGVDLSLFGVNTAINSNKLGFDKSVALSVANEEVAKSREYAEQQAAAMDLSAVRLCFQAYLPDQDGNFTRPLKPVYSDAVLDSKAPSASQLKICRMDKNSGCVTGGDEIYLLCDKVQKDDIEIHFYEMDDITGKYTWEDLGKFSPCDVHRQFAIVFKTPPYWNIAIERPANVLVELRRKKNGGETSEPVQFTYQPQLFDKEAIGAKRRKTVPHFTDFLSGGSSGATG

[2] = biological target: T3, GST-Nv-NF-kB (Ser allele) (Nematostella vectensis, UniProt A7UNT2 2-411)
T3 sequence: T2 sequence with Q21R, C66S, S207N, E215Q, V217A, E225K, A268E, D399E

GST-Co-NF-kB = biological target: T4, GST-Co-NF-kB (Capsaspora owczarzaki, UniProt F1ARL5 200-546)
T4 sequence: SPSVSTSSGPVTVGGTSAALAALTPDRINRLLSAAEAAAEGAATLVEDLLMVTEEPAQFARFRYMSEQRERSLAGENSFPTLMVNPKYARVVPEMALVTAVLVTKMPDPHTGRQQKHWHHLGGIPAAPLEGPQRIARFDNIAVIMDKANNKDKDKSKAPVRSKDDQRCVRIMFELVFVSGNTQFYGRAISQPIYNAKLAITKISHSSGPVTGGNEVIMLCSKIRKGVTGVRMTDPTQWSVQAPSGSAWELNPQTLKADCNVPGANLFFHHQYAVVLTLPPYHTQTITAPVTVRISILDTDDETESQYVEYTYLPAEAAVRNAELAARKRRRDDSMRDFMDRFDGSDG

GST-Dm-Relish = biological target: T5, GST-Dm-Relish (Drosophila melanogaster, UniProt Q94527 99-473)
T5 sequence: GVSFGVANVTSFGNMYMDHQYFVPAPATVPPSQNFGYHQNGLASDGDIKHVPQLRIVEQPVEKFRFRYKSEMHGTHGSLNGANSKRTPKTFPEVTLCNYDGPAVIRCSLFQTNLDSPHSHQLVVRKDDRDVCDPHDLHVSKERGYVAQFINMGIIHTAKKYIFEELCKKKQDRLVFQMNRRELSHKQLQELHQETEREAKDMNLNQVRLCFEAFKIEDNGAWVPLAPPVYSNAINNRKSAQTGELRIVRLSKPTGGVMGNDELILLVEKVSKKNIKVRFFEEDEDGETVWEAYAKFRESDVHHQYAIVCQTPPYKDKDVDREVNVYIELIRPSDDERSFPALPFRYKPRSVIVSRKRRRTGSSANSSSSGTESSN

GST-Aq-NF-kB = biological target: T6, GST-Aq-NF-kB (Amphimedon queenslandica, UniProt A9Y5G7 2-389)
T6 sequence: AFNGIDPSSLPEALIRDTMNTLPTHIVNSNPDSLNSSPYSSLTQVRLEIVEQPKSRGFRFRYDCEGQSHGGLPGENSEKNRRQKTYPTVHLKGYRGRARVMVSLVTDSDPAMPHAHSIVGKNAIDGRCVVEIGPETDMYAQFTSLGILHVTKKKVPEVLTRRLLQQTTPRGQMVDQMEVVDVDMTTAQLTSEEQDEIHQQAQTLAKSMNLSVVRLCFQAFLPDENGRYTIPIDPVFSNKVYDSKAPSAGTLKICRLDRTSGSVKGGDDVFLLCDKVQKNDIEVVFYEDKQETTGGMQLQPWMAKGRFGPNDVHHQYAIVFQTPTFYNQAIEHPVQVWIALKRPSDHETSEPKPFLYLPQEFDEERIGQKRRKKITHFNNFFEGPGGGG

GST-Hu-p50 = GST-Hu-p50 (Homo sapiens, UniProt P19838 7-356)
GST-Hu-p50, sequence (P19838 7-356): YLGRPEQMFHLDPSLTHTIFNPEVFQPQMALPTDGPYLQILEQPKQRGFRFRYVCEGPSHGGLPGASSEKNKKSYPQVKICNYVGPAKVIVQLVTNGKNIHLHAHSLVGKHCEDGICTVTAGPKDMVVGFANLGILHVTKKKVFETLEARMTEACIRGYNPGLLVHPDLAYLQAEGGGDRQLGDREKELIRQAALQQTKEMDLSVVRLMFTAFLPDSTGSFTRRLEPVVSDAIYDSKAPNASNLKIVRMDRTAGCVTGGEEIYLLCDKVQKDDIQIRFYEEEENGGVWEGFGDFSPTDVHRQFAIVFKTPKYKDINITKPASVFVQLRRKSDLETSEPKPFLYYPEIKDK

Row | Sequence | binding signal (GST-Ap-NF-kB RHD) | binding signal [1] | binding signal [2] | binding signal (GST-Co-NF-kB) | binding signal (GST-Dm-Relish) | binding signal (GST-Aq-NF-kB) | binding signal (GST-Hu-p50)
1 | CCGATTAACATCAGGCCTTTCCCTGATGTTAATCGGGTCTTGATTCGCTTGACGCTGCTG | 2.77 z-score | 4.72 z-score | 2.62 z-score | 1.36 z-score | 5.87 z-score | 6.74 z-score | 3.53 z-score
2 | CCGATTAACATCAGAGCTCCCCCTGATGTTAATCGGGTCTTGATTCGCTTGACGCTGCTG | 5.05 z-score | 4.31 z-score | 4.32 z-score | 5.45 z-score | 1.98 z-score | 3.98 z-score | 4.94 z-score
3 | CCGATTAACATCAGGGGGAAAACTGATGTTAATCGGGTCTTGATTCGCTTGACGCTGCTG | 8.4 z-score | 8.08 z-score | 9.8 z-score | 11.7 z-score | 7.59 z-score | 7.21 z-score | 7.47 z-score
4 | CCGATTAACATCAGGGGGAGGAATGATGTTAATCGGGTCTTGATTCGCTTGACGCTGCTG | 5.2 z-score | 4.58 z-score | 6.46 z-score | 7.99 z-score | 2.99 z-score | 4.59 z-score | 4.89 z-score
5 | CCGATTAACATCAAATATCCCCCTGATGTTAATCGGGTCTTGATTCGCTTGACGCTGCTG | 8.79 z-score | 8.51 z-score | 8.83 z-score | 8.39 z-score | 7.63 z-score | 6.9 z-score | 6.58 z-score
6 | CCGATTAACATCAGGGAAAGACCTGATGTTAATCGGGTCTTGATTCGCTTGACGCTGCTG | 3.24 z-score | 5.27 z-score | 4.32 z-score | 1.41 z-score | 5.61 z-score | 7.5 z-score | 3.67 z-score
7 | CCGATTAACATCAGGATTTACCCTGATGTTAATCGGGTCTTGATTCGCTTGACGCTGCTG | 3.04 z-score | 4.29 z-score | 3.54 z-score | 1.85 z-score | 5.15 z-score | 6.67 z-score | 3.39 z-score
8 | CCGATTAACATCAAGGGGGTACTTGATGTTAATCGGGTCTTGATTCGCTTGACGCTGCTG | 4.81 z-score | 3.89 z-score | 4.77 z-score | 2.92 z-score | 2.88 z-score | 3.78 z-score | 4.47 z-score
9 | CCGATTAACATCAAAAATTCCCGTGATGTTAATCGGGTCTTGATTCGCTTGACGCTGCTG | 5.97 z-score | 8.78 z-score | 8.06 z-score | 6.08 z-score | 7.67 z-score | 7.49 z-score | 5.55 z-score
10 | CCGATTAACATCACAGTTTCCCCTGATGTTAATCGGGTCTTGATTCGCTTGACGCTGCTG | 6.64 z-score | 7.28 z-score | 10.3 z-score | 7.74 z-score | 3.35 z-score | 4.9 z-score | 5.61 z-score
11 | CCGATTAACATCAGGGGGAAGAATGATGTTAATCGGGTCTTGATTCGCTTGACGCTGCTG | 5.11 z-score | 6.3 z-score | 6.8 z-score | 9.93 z-score | 4.78 z-score | 4.87 z-score | 5.86 z-score
12 | CCGATTAACATCAGGGTATTTAATGATGTTAATCGGGTCTTGATTCGCTTGACGCTGCTG | 2.74 z-score | 4.26 z-score | 4.73 z-score | 1.37 z-score | 3.25 z-score | 4.14 z-score | 4.41 z-score
13 | CCGATTAACATCAAGCATTCCCCTGATGTTAATCGGGTCTTGATTCGCTTGACGCTGCTG | 6.61 z-score | 7.73 z-score | 8.37 z-score | 5.48 z-score | 4.42 z-score | 5.38 z-score | 5.38 z-score
14 | CCGATTAACATCAAATTTCCCAATGATGTTAATCGGGTCTTGATTCGCTTGACGCTGCTG | 2.25 z-score | 4.12 z-score | 3.77 z-score | 3.94 z-score | 2.51 z-score | 3.58 z-score | 3.39 z-score
15 | CCGATTAACATCAAATTACCCCCTGATGTTAATCGGGTCTTGATTCGCTTGACGCTGCTG | 6.8 z-score | 5.57 z-score | 6.77 z-score | 8.18 z-score | 4.33 z-score | 5.57 z-score | 5.08 z-score
16 | CCGATTAACATCAAAGTCCCCCGTGATGTTAATCGGGTCTTGATTCGCTTGACGCTGCTG | 6.78 z-score | 5.8 z-score | 6.12 z-score | 6.7 z-score | 7.35 z-score | 5.87 z-score | 5.37 z-score
17 | CCGATTAACATCAATTATCCCCCTGATGTTAATCGGGTCTTGATTCGCTTGACGCTGCTG | 6.74 z-score | 5.48 z-score | 6.6 z-score | 7.87 z-score | 4.31 z-score | 5.15 z-score | 5.52 z-score
18 | CCGATTAACATCAAGAGATCCCCTGATGTTAATCGGGTCTTGATTCGCTTGACGCTGCTG | 6.49 z-score | 5.71 z-score | 6.22 z-score | 2.3 z-score | 6.47 z-score | 4.97 z-score | 4.57 z-score
19 | CCGATTAACATCAATCTCCCCCCTGATGTTAATCGGGTCTTGATTCGCTTGACGCTGCTG | 7.54 z-score | 5.24 z-score | 7.29 z-score | 8.72 z-score | 4.23 z-score | 5.63 z-score | 6.63 z-score
20 | CCGATTAACATCAAATTTCCCGTTGATGTTAATCGGGTCTTGATTCGCTTGACGCTGCTG | 3.33 z-score | 5.71 z-score | 5.5 z-score | 4.13 z-score | 3.24 z-score | 5.53 z-score | 4.24 z-score
21 | CCGATTAACATCAGGGAAATCCATGATGTTAATCGGGTCTTGATTCGCTTGACGCTGCTG | 4.11 z-score | 5.43 z-score | 5.07 z-score | 3.28 z-score | 5.65 z-score | 5.63 z-score | 3.96 z-score
22 | CCGATTAACATCAGGACTTTCCCTGATGTTAATCGGGTCTTGATTCGCTTGACGCTGCTG | 6.5 z-score | 10.2 z-score | 6.68 z-score | 1.87 z-score | 7.98 z-score | 10.5 z-score | 5.32 z-score
23 | CCGATTAACATCAAAAAAAACCCTGATGTTAATCGGGTCTTGATTCGCTTGACGCTGCTG | 5.46 z-score | 6.25 z-score | 6.4 z-score | 1.62 z-score | 7.4 z-score | 7.35 z-score | 5.56 z-score
